Data taken from PubChem BioAssay (NCI).
This is part of a sample that, as a whole, favours compounds with a hit. Of some 83,000 tested, about 20% had one in any assay.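 A percent growth of 40 corresponds to 60% growth inhibition; 0 means no net growth; -100 means all cells died. Active threshold: below 10.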 Values without a mark were called inactive. Activity calls are given as the source filed them.

Columns and labels:
Assay in all cases: NCI-60 one-dose screen, 48 h (100 = growth as untreated, 0 = no growth, -100 = all killed)
[1] = system: SR leukemia; conditions: 10 µM unless noted
[2] = system: RPMI-8226 leukemia; conditions: 10 µM unless noted
[3] = system: OVCAR-8 ovarian; conditions: 10 µM unless noted
[4] = system: OVCAR-5 ovarian; conditions: 10 µM unless noted
[5] = system: OVCAR-4 ovarian; conditions: 10 µM unless noted
[6] = system: SK-OV-3 ovarian; conditions: 10 µM unless noted
[7] = system: IGROV1 ovarian; conditions: 10 µM unless noted
[8] = system: OVCAR-3 ovarian; conditions: 10 µM unless noted
[9] = system: HS 578T breast; conditions: 10 µM
[10] = system: NCI/ADR-RES ovarian; conditions: 10 µM unless noted
[11] = system: T-47D breast; conditions: 10 µM unless noted
[12] = system: MDA-MB-435 melanoma; conditions: 10 µM unless noted
[13] = system: SW-620 colon; conditions: 10 µM unless noted
[14] = system: MCF7 breast; conditions: 10 µM unless noted
[15] = system: HCT-116 colon; conditions: 10 µM unless noted
[16] = system: HCC-2998 colon; conditions: 10 µM
[17] = system: KM12 colon; conditions: 10 µM unless noted
[18] = system: BT-549 breast; conditions: 10 µM unless noted

CC(C)(C)C(=O)OCOP(=O)(OCOC(=O)C(C)(C)C)C1CCCN(OC(=O)c2ccccc2)C1=O (centres undefined)
growth [1]: 7.15% (active)
growth [2]: -30.8% (active)
growth [3]: 7.36% (active)
growth [4]: 65.5%
growth [5]: 31.9%
growth [6]: 20.6%
growth [7]: 5.28% (active)
growth [8]: 7.34% (active)
growth [9]: 8% (active)
growth [10]: 3.76% (active)
growth [11]: 13.8%
growth [12]: 45.2%
growth [13]: 45.1%
growth [14]: 0.983% (active)
growth [15]: 13%
growth [16]: 25.2%
growth [17]: 5.57% (active)

Cc1cc(C2(c3ccc(O)c(C)c3)OS(=O)(=O)c3ccccc32)ccc1O
growth [1]: 97.2%
growth [2]: 99.3%
growth [3]: 107%
growth [4]: 110%
growth [5]: 107%
growth [6]: 111%
growth [7]: 105%
growth [8]: 119%
growth [9]: 101%
growth [10]: 109%
growth [11]: 110%
growth [12]: 113%
growth [13]: 108%
growth [14]: 101%
growth [15]: 104%
growth [16]: 114%
growth [17]: 110%

O=C(CNc1nc(-c2ccc(Cl)cc2)cs1)Nc1ccc(-c2nc3ccccc3s2)cc1
growth [1]: 89.7%
growth [2]: 87.4%
growth [3]: 98%
growth [4]: 90.4%
growth [5]: 70.5%
growth [6]: 95%
growth [7]: 59.1%
growth [8]: 94%
growth [9]: 91.3%
growth [10]: 94.2%
growth [11]: 56.1%
growth [18]: 107%
growth [12]: 104%
growth [13]: 99.9%
growth [14]: 29.9%
growth [16]: 97.5%
growth [17]: 99%

Cc1c(N)ccc(-c2ccc(N)c(C)c2S(=O)(=O)O)c1S(=O)(=O)O
growth [1]: 102%
growth [2]: 107%
growth [3]: 107%
growth [4]: 101%
growth [5]: 112%
growth [6]: 111%
growth [7]: 110%
growth [8]: 124%
growth [9]: 106%
growth [10]: 102%
growth [11]: 106%
growth [12]: 114%
growth [13]: 109%
growth [14]: 108%
growth [15]: 101%
growth [16]: 102%
growth [17]: 116%

Cc1ccc2oc(=O)cc(-c3cc(-c4cc5ccccc5oc4=O)nc(N)c3C#N)c2c1
growth [1]: 74.3%
growth [2]: 72.9%
growth [3]: 61.1%
growth [4]: 101%
growth [5]: 8.25% (active)
growth [6]: 78.8%
growth [7]: 81.6%
growth [8]: 77.1%
growth [9]: 70.7%
growth [10]: 80.4%
growth [11]: 59.7%
growth [18]: 57.2%
growth [12]: 65.7%
growth [13]: 83.5%
growth [14]: 78.1%
growth [16]: 93%
growth [17]: 65.7%

O=S1(=O)OC(c2cc(Cl)c(O)c(Br)c2)(c2cc(Cl)c(O)c(Br)c2)c2ccccc21
growth [1]: 92.4%
growth [2]: 102%
growth [3]: 89.8%
growth [4]: 100%
growth [5]: 101%
growth [6]: 109%
growth [7]: 95.6%
growth [8]: 115%
growth [9]: 94.1%
growth [10]: 102%
growth [11]: 114%
growth [12]: 124%
growth [13]: 99.6%
growth [14]: 104%
growth [15]: 96.7%
growth [16]: 103%
growth [17]: 106%

O=C1CSC(c2c(F)cccc2Cl)N1NC(=O)C(O)(c1ccccc1)c1ccccc1 (centres undefined)
growth [1]: 95.5%
growth [2]: 94%
growth [3]: 98.3%
growth [4]: 103%
growth [5]: 97.4%
growth [6]: 101%
growth [7]: 72%
growth [8]: 100%
growth [9]: 90.1%
growth [10]: 95.4%
growth [11]: 93.3%
growth [18]: 104%
growth [12]: 104%
growth [13]: 99.9%
growth [14]: 110%
growth [17]: 108%

CCCCCCCCCNCCCCCCCCC
growth [1]: -22.9% (active)
growth [2]: -22.4% (active)
growth [3]: 73.5%
growth [4]: 63.5%
growth [5]: 29.2%
growth [6]: 92.6%
growth [7]: 50.8%
growth [8]: 86%
growth [9]: 83.7%
growth [10]: 68.3%
growth [11]: 57.7%
growth [12]: 47.6%
growth [13]: 41.5%
growth [14]: 13.4%
growth [15]: 20.2%
growth [16]: 23.8%
growth [17]: 22.6%

COc1cc2c(cc1OCCCCN1CCN(CC(=O)Nc3ccc(Cl)cc3C(=O)c3ccccc3Cl)CC1)N=CC1CCCN1C2=O (centres undefined)
growth [1]: -66.7% (active)
growth [2]: -74% (active)
growth [3]: -65.5% (active)
growth [4]: -51.7% (active)
growth [5]: -91.4% (active)
growth [6]: -76% (active)
growth [7]: -88.2% (active)
growth [8]: -94.6% (active)
growth [9]: -66.4% (active)
growth [10]: 2.24% (active)
growth [11]: -65.4% (active)
growth [12]: -93.8% (active)
growth [13]: -57% (active)
growth [14]: -67.1% (active)
growth [15]: -66.2% (active)
growth [17]: -55.5% (active)

O=C(Nc1cccc([N+](=O)[O-])c1)c1ccc(Cl)c(Cl)c1
growth [1]: 80.7%
growth [2]: 79.1%
growth [3]: 43.5%
growth [4]: 94.2%
growth [5]: 16.7%
growth [6]: 53.3%
growth [7]: 47%
growth [8]: 53.8%
growth [9]: 70%
growth [10]: 79%
growth [11]: 54.8%
growth [12]: 92%
growth [13]: 96.2%
growth [14]: 49%
growth [15]: 56.8%
growth [16]: 120%
growth [17]: 93.8%

Cc1sc2c(c1C)c(=O)nc1c(-c3nc4ccccc4s3)n[nH]n12
growth [1]: 88.5%
growth [2]: 87.9%
growth [3]: 97.9%
growth [4]: 110%
growth [5]: 99.6%
growth [6]: 91.4%
growth [7]: 94.2%
growth [8]: 98.2%
growth [9]: 93.3%
growth [10]: 93.7%
growth [11]: 85.2%
growth [12]: 110%
growth [13]: 104%
growth [14]: 79.6%
growth [15]: 90%
growth [16]: 96.3%
growth [17]: 98.7%

CC(=O)C1CC(C)CCC1C(C)C (centres undefined)
growth [1]: 78.9%
growth [2]: 56.3%
growth [3]: 109%
growth [4]: 105%
growth [5]: 61.4%
growth [6]: 108%
growth [7]: 99.2%
growth [8]: 94.7%
growth [9]: 106%
growth [10]: 86.4%
growth [11]: 71.9%
growth [12]: 121%
growth [13]: 106%
growth [14]: 85.3%
growth [15]: 61.6%
growth [16]: 104%
growth [17]: 98%

CCN(CC)c1cc2oc3cc(N)cc(=N)c-3nc2cc1C
growth [1]: 30.4%
growth [2]: 43.4%
growth [3]: 2.1% (active)
growth [4]: 32.3%
growth [5]: -6.55% (active)
growth [6]: 103%
growth [7]: 50.9%
growth [8]: 24.7%
growth [9]: 37.4%
growth [10]: 1.37% (active)
growth [11]: 39%
growth [12]: -64.8% (active)
growth [13]: 24.1%
growth [14]: 1.63% (active)
growth [15]: -12.2% (active)
growth [16]: 100%
growth [17]: 40.2%

C=CC(=O)N(C)[C@H]1C[C@H]2OC(C)(C1OC)n1c3ccccc3c3c4c(c5c6ccccc6n2c5c31)C(=O)NC4 (some centres undefined)
growth [1]: -25.3% (active)
growth [2]: -11.3% (active)
growth [3]: 3.41% (active)
growth [4]: 28.9%
growth [5]: 42.2%
growth [6]: -21.3% (active)
growth [7]: 13.7%
growth [8]: -11.1% (active)
growth [9]: -14.9% (active)
growth [10]: -1.79% (active)
growth [11]: 16.5%
growth [18]: -70.4% (active)
growth [12]: 6.02% (active)
growth [13]: 10.3%
growth [14]: 12.5%
growth [16]: -48.1% (active)
growth [17]: 9.67% (active)

Ic1ccccc1-c1ccccc1
growth [1]: 102%
growth [2]: 103%
growth [3]: 110%
growth [4]: 114%
growth [5]: 109%
growth [6]: 111%
growth [7]: 117%
growth [8]: 111%
growth [9]: 102%
growth [10]: 110%
growth [11]: 107%
growth [12]: 121%
growth [13]: 102%
growth [14]: 103%
growth [15]: 111%
growth [16]: 114%
growth [17]: 109%

CCN(CCN(C)C)C(=O)CNCc1cc(C(N)=O)ccn1
growth [1]: 93%
growth [2]: 96.1%
growth [3]: 89.9%
growth [4]: 101%
growth [5]: 109%
growth [6]: 96.4%
growth [7]: 109%
growth [8]: 119%
growth [9]: 108%
growth [10]: 104%
growth [11]: 104%
growth [12]: 110%
growth [13]: 109%
growth [14]: 96.1%
growth [15]: 94.4%
growth [16]: 94.2%
growth [17]: 101%

CC(C)OP(=O)(CCC(=O)c1c[nH]c2ccccc12)OC(C)C
growth [1]: 100%
growth [2]: 73.5%
growth [3]: 91.8%
growth [4]: 107%
growth [5]: 105%
growth [6]: 89%
growth [7]: 106%
growth [8]: 106%
growth [9]: 86.6%
growth [10]: 103%
growth [11]: 89.5%
growth [18]: 117%
growth [13]: 105%
growth [14]: 100%
growth [15]: 113%
growth [16]: 97.3%
growth [17]: 99.9%

Cc1ccc(N)cc1CN1C(=O)c2ccccc2C1=O
growth [1]: 87.4%
growth [2]: 99.3%
growth [3]: 101%
growth [4]: 104%
growth [5]: 110%
growth [6]: 94.2%
growth [7]: 105%
growth [8]: 117%
growth [9]: 106%
growth [10]: 107%
growth [11]: 110%
growth [12]: 106%
growth [13]: 108%
growth [14]: 108%
growth [15]: 93.4%
growth [16]: 104%
growth [17]: 111%
